Laboratory results reported in the supplement of paper PMC5641865, “A screen for kinase inhibitors identifies antimicrobial imidazopyridine aminofurazans as specific inhibitors of the Listeria monocytogenes PASTA kinase PrkA” (The Journal of Biological Chemistry, 2017).
Values joined by “and” are separate entries in the source; they are usually repeats but may differ in a detail not shown here. Equal entries are not always repeated. ± gives the standard deviation of the averaged measurements.

System: Listeria monocytogenes 10403S
Experiment: growth inhibition relative to ceftriaxone-alone control; higher = stronger potentiation of ceftriaxone growth inhibition
Conditions: 10 µM; ceftriaxone 1 ug/ml; 12 h
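Note: End-point A600 read in BHI broth at 37 °C with 2% DMSO, inhibition computed as (1 − OD with compound plus ceftriaxone ÷ OD with ceftriaxone only) × 100.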

Which growth inhibition does the source give for `N#Cc1c(NC(=O)c2ccccc2F)sc2c1CCCC2` here?
Its growth inhibition is -3.06 ± 2.3%.

For `NC(=O)c1ccc(-c2nc(-c3ccccn3)c(-c3ccc4c(c3)OCO4)[nH]2)cc1`, which growth inhibition is on record?
Its growth inhibition is -0.443% and 16.4%.

How did the growth inhibition turn out when `Cc1ncc(-c2ccnc(Nc3ccc(S(C)(=O)=O)cc3)n2)n1C(C)C` was run?
The growth inhibition was 97.4 ± 2.4%.

Which growth inhibition does the source give for `NCc1ccc(-c2nc(-c3ccc(Cl)c(O)c3)c(-c3ccncc3)[nH]2)cc1` here?
Its growth inhibition is -9.88 ± 15%.

Which growth inhibition does the source give for `COc1ccc(-c2cc(-c3c[nH]nc3-c3ccccn3)ccn2)cc1` here?
The growth inhibition was 3.1 ± 4.7%.

For `Cc1cc2c(F)c(Oc3ncnn4cc(OC[C@@H](C)O)c(C)c34)ccc2[nH]1`, which growth inhibition is on record?
Its growth inhibition is 15.5 ± 23%.

Which growth inhibition does the source give for `CCc1nccc2c1nc(-c1nonc1N)n2CC` here?
Its growth inhibition is -8.48 ± 4.8%.

For `COc1ccc(-c2ccc3c(NC(=O)C4CC4)n[nH]c3n2)cc1`, which growth inhibition is on record?
Its growth inhibition is -7.27 ± 8.3%.

For `FC(F)(F)c1ccc(-c2nn3ncccc3c2-c2ccnc(Nc3ccc4c(c3)OCCO4)n2)cc1`, which growth inhibition is on record?
Its growth inhibition is -7.04 ± 3.3%.

For `COc1ccc(-c2ccncc2)cc1C(N)=O`, which growth inhibition is on record?
The growth inhibition was -4.48 ± 7.1%.

Which growth inhibition does the source give for `CC(C)COC(=O)c1ccc2c(c1)/C(=C/Nc1ccc(S(N)(=O)=O)cc1)C(=O)N2` here?
Its growth inhibition is -6.41 ± 14%.

With `COc1ccccc1-c1cc(/C=C2\C(=O)Nc3ncc(Br)cc32)cc(Br)c1O` as the compound, how does the growth inhibition read?
The growth inhibition was -8.54 ± 8.1%.

Which growth inhibition does the source give for `CC(C)n1nc(-c2ccc3oc(N)nc3c2)c2c(N)ncnc21` here?
Its growth inhibition is -0.352 ± 1.4%.

`CC(C)(C)Cn1c(N)nc2ccc(-c3[nH]c(C(C)(C)C)nc3-c3ccc(F)cc3)nc21` was tested. Which growth inhibition did it give?
Its growth inhibition is 97.5 ± 1.3%.

With `C=CC(=O)Nc1ccc2ncnc(Nc3ccc(OCc4cccc(F)c4)c(Cl)c3)c2c1` as the compound, how does the growth inhibition read?
Its growth inhibition is 17.47 ± 0.16%.

With `COc1cc2c(cc1Nc1nc(Nc3ccsc3C(N)=O)c3cc[nH]c3n1)N(C(=O)CN(C)C)CCC2(C)C` as the compound, how does the growth inhibition read?
The growth inhibition was -4.89 ± 0.71%.

For `N#CC[C@H](C1CCCC1)n1cc(-c2ncnc3[nH]ccc23)cn1`, which growth inhibition is on record?
Its growth inhibition is 10.6 ± 1.1%.
